Where “and” joins values, the source holds several entries; their conditions need not be identical. Equal values may be shown once. Hit rate of the full screen: of about 5,500 compounds, about 2,000 (36%) were called active. Not shown: some 18% with an inconclusive outcome. No stated cut-off is given here; in the data, active means normalized growth mostly below about 0.91 (no sharp cut-off); inconclusive means no clear call, values can overlap the other calls; inactive means mostly above about 0.92. The list shows a part of the results.
Experiment: chemical genetic growth profiling, strain panel (AID 1159580);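 further: tested at 20 µM; growth read once vehicle control cultures reached saturation at 30 °C; 1 = growth at the plate median or of vehicle wells; lower values mean less growth of the strain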
Settings: S. cerevisiae deletion strains, growth OD

Measured: normalized growth

NCCCCN
inactive: locus YAL013W, strain DEP1, active compounds read low 1.02 | locus YAL040C, strain CLN3, active compounds read low 1.07 | locus YBR021W, strain FUR4, active compounds read low 1.02 | locus YBR229C, strain ROT2, active compounds read low 1 | locus YCL029C, strain bik1, active compounds read low 0.99 | locus YCL061C, strain MRC1 (second series), active compounds read low 0.999 | locus YDL035C, strain GPR1, active compounds read low 1.04 | locus YDL074C, strain BRE1, active compounds read low 1.01 | locus YDL101C, strain DUN1, active compounds read low 1.01 | locus YDL185W, strain tfp1, active compounds read low 1.02 | locus YDL192W, strain arf1, active compounds read low 1.01 | locus YDR101C, strain arx1, active compounds read low 0.971 | locus YDR150W, strain NUM1, active compounds read low 1.01 | locus YDR162C, strain NBP2, active compounds read low 1.04 | locus YDR318W, strain mcm21, active compounds read low 1.01 | locus YDR363W, strain ESC2, active compounds read low 1.03 | locus YDR388W, active compounds read low 1.01 | locus YDR502C, strain sam2, active compounds read low 0.994 | locus YEL061C, strain CIN8, active compounds read low 1.01 | locus YER002W, strain NOP16, active compounds read low 1 | locus YER110C, active compounds read low 1.01 | locus YER155C, strain BEM2, active compounds read low 1.01 | locus YER167W, strain BCK2, active compounds read low 1.02 | locus YGL078C, strain dbp3, active compounds read low 0.995 | locus YGL086W, strain mad1, active compounds read low 0.985 | locus YGL248W, strain PDE1, active compounds read low 1 | locus YGR078C, strain PAC10, active compounds read low 0.999 | locus YGR135W, strain pre9, active compounds read low 1.06 | locus YGR229C, strain SMI1, active compounds read low 1.02 and 1.01 | locus YGR252W, strain gcn5, active compounds read low 1.04 | locus YHR030C, strain SLT2, active compounds read low 1 and 0.949 | locus YHR079C, strain IRE1 (second series), active compounds read low 1 | locus YHR079C, strain IRE1, active compounds read low 0.969 | locus YHR094C, strain hxt1, active compounds read low 1.01 | locus YHR129C, strain ARP1, active compounds read low 1.01 | locus YHR200W, strain rpn10, active compounds read low 1 | locus YIL066C, strain RNR3, active compounds read low 1.01 | locus YIL073C, strain SPO22, active compounds read low 1.11 | locus YIL125W, strain kgd1, active compounds read low 0.997 | locus YIR030C, strain dcg1, active compounds read low 0.999 | locus YJL095W, strain BCK1, active compounds read low 1.01 and 0.994 | locus YJL134W, strain LCB3, active compounds read low 1.01 | locus YJL168C, strain set2, active compounds read low 1.01 | locus YJL187C, strain SWE1 (second series), active compounds read low 1.01 | locus YJR043C, strain POL32, active compounds read low 1 | locus YJR066W, strain TOR1, active compounds read low 0.93 | locus YJR075W, strain HOC1, active compounds read low 1.01 | locus YKL009W, strain mrt4, active compounds read low 0.99 | locus YKL068W, active compounds read low 0.999 | locus YKL085W, strain MDH1 (second series), active compounds read low 1 | locus YKL085W, strain MDH1, active compounds read low 1 | locus YKL190W, strain CNB1, active compounds read low 0.999 | locus YKR001C, strain vps1, active compounds read low 1 | locus YLR039C, strain RIC1, active compounds read low 1.05 | locus YLR058C, strain SHM2, active compounds read low 1.01 | locus YLR102C, strain apc9, active compounds read low 1 | locus YLR113W, strain HOG1, active compounds read low 1.01 | locus YLR262C, strain YPT6, active compounds read low 1.06 | locus YLR268W, strain sec22, active compounds read low 0.996 | locus YLR330W, strain CHS5, active compounds read low 1.01 | locus YLR342W, strain FKS1 (second series), active compounds read low 1.07 | locus YLR371W, strain rom2, active compounds read low 1 | locus YLR418C, strain cdc73, active compounds read low 1.03 | locus YML016C, strain PPZ1, active compounds read low 1 | locus YML032C, strain rad52, active compounds read low 0.992 | locus YML124C, strain tub3, active compounds read low 1 | locus YMR078C, strain ctf18, active compounds read low 1 | locus YMR223W, strain ubp8, active compounds read low 1.05 | locus YMR307W, strain GAS1, active compounds read low 1.07 and 1.01 | locus YNL067W, strain RPL9B, active compounds read low 1 | locus YNL128W, strain TEP1, active compounds read low 1.01 | locus YNL153C, strain GIM3, active compounds read low 1 | locus YNL175C, strain NOP13, active compounds read low 1 | locus YNL183C, strain NPR1, active compounds read low 0.961 | locus YNL197C, strain WHI3, active compounds read low 1 | locus YNL224C, strain SQS1, active compounds read low 1 | locus YNL233W, strain BNI4, active compounds read low 1.01 | locus YNL250W, strain rad50, active compounds read low 1.03 | locus YNL271C, strain bni1, active compounds read low 1.01 | locus YNL298W, strain CLA4, active compounds read low 1.01 | locus YNL307C, strain MCK1, active compounds read low 1.02 | locus YNR052C, strain pop2, active compounds read low 1 | locus YOL012C, strain htz1 0.897 | locus YOL147C, strain pex11, active compounds read low 1.01 | locus YOR061W, strain CKA2, active compounds read low 1 | locus YOR069W, strain VPS5, active compounds read low 1.01 | locus YOR083W, strain WHI5 (second series), active compounds read low 1.01 | locus YOR136W, strain idh2, active compounds read low 0.992 | locus YOR144C, strain elg1, active compounds read low 1 | locus YOR184W, strain ser1, active compounds read low 1 | locus YOR231W, strain MKK1, active compounds read low 0.957 | locus YOR316C, strain cot1, active compounds read low 1 | locus YPL055C, strain LGE1, active compounds read low 0.99 | locus YPL241C, strain CIN2, active compounds read low 1.01 | locus YPL256C, strain CLN2, active compounds read low 0.958 | locus YPR119W, strain clb2, active compounds read low 0.994 | locus YPR141C, strain kar3, active compounds read low 1 | locus YPR163C, strain tif3, active compounds read low 1.01 | locus YPR167C, strain met16, active compounds read low 1 | strain wtn01, active compounds read low 0.995

— PubChem BioAssay AID1159580 (chemical genetic matrix, 2015)
